# In the supplement of paper PMC10338343:
# ± gives the standard deviation.
# Tests used:
# [1] = test system: MILI (PIWIL2) piRISC loaded with piRNA #1 (26 nt); experiment: pre-steady-state target cleavage rate (min^-1); guide: piRNA #1 5'p-UGAGGUAGUAGGUUGUAUAGUAUCCA; higher = faster piRNA-guided slicing of the target; details: auxiliary factor: 500 nM mouse GTSF1
# How it was run: (§1)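 Active affinity-purified piRISC (1 nM) loaded with one synthetic guide was mixed with a transcribed, DNA-blocked target RNA library (0.1 nM), with or without 500 nM GTSF1 partner protein, in HEPES–potassium acetate buffer at 33 °C for 0–8 or 0–960 min. Uncleaved targets were sequenced, normalised to depth and to weakly complementary targets, and pooled across three trials, with k3 capped at 0.0001 min^-1. The pre-steady-state cleavage rate was determined with a burst-and-steady-state fit.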
# [2] = test system: EfPiwi piRISC loaded with piRNA #1 (26 nt); experiment: pre-steady-state target cleavage rate (min^-1); auxiliary factor: 500 nM Ephydatia muelleri Gtsf1; guide: piRNA #1 5'p-UGAGGUAGUAGGUUGUAUAGUAUCCA; higher = faster piRNA-guided slicing of the target
# How it was run: as §1
# [3] = test system: MILI (PIWIL2) piRISC loaded with L1MC piRNA (26 nt); experiment: pre-steady-state target cleavage rate (min^-1); guide: L1MC piRNA 5'p-UAACUAAAUACUAUGCAAGCUGUAGG; higher = faster piRNA-guided slicing of the target; details: auxiliary factor: 500 nM mouse GTSF1
# How it was run: as §1
# [4] = test system: EfPiwi piRISC loaded with L1MC piRNA (26 nt); experiment: pre-steady-state target cleavage rate (min^-1); auxiliary factor: none (no Gtsf1); guide: L1MC piRNA 5'p-UAACUAAAUACUAUGCAAGCUGUAGG; higher = faster piRNA-guided slicing of the target
# How it was run: as §1
# [5] = test system: EfPiwi piRISC loaded with L1MC piRNA (26 nt); experiment: pre-steady-state target cleavage rate (min^-1); auxiliary factor: 500 nM Ephydatia muelleri Gtsf1; guide: L1MC piRNA 5'p-UAACUAAAUACUAUGCAAGCUGUAGG; MIWI and MILI are mouse PIWI proteins and EfPiwi is from a freshwater sponge; tags in brackets are library labels; higher = faster piRNA-guided slicing of the target
# How it was run: as §1
sequence,measurement,setting,value
GGAGACGAUACUAUACAACCUAGCUACCUCA,pre-steady-state target cleavage rate,[1],0.0598 ± 0.0083
same,pre-steady-state target cleavage rate,[2],0.00543 ± 0.0023
GGAGACGAUACUAUACAACCUACUACGUCA,pre-steady-state target cleavage rate,[1],0.081 ± 0.012
same,pre-steady-state target cleavage rate,[2],0.00658 ± 0.002
GGAGUGGAUUCUAUACAACGUACUACCUCA,pre-steady-state target cleavage rate,[1],0.0287 ± 0.0031
GGAGACGAUACUAUACAUCCUUCUACCUCA,pre-steady-state target cleavage rate,[1],0.0277 ± 0.0037
GGAGAGGAUACUAUACAAGCUUCUACCUCA,pre-steady-state target cleavage rate,[2],0.0045 ± 0.0024
GGAGUGGAUACUAUACAACCUACAAGCUCA,pre-steady-state target cleavage rate,[2],0.00192 ± 0.0017
GGAGACGAUACUAUACAACCUACUAGGUCA,pre-steady-state target cleavage rate,[2],0.0052 ± 0.002
GGAGACCUUACUGUACAACCUACUACCUCA,pre-steady-state target cleavage rate,[2],0.0146 ± 0.0073
GGAGACCUUACUCAUACAACCUACUACCUCA,pre-steady-state target cleavage rate,[2],0.00389 ± 0.0032
GGAGAGGAUACUAUACACACCUACUACCUCA,pre-steady-state target cleavage rate,[2],0.00541 ± 0.0039
GGAGACGAUACUAUACAACCUAGUACCUGA,pre-steady-state target cleavage rate,[2],0.00389 ± 0.001
GGAGAGGAUAGUAUACAACCUACUACCUCA,pre-steady-state target cleavage rate,[2],0.00608 ± 0.0032
GGAGUGGAUACUAUACAACCUUACUACCUCA,pre-steady-state target cleavage rate,[2],0.00695 ± 0.0034
GGAGAGGUACUAUACAACCUACUACCUCA,pre-steady-state target cleavage rate,[2],0.00824 ± 0.0048
GGAGUGGAUAGUAUACAACCUACUUCCUCA,pre-steady-state target cleavage rate,[2],0.00264 ± 0.0019
GGAGACCUAACUAUACAACCUACUACCUAA,pre-steady-state target cleavage rate,[2],0.0641 ± 0.025
GGAGAGGAUACUAUACAACCUACUCCUCA,pre-steady-state target cleavage rate,[2],0.00473 ± 0.0025
GGAGACGAUACUAUACGAACCUACUACCUCA,pre-steady-state target cleavage rate,[2],0.00658 ± 0.0033
GGAGACCUAACUAUACAACGAACUACCUCA,pre-steady-state target cleavage rate,[2],< 0.0001
GGAGACCAAACUAUACAACCUAGUACCUCA,pre-steady-state target cleavage rate,[2],0.00518 ± 0.0029
GGAGUGGAUACAAUACUACCUACUACCUCA,pre-steady-state target cleavage rate,[2],0.00316 ± 0.0019
GGAGAGGAUAGUUUACAACCUACUACCUCA,pre-steady-state target cleavage rate,[2],0.0061 ± 0.0039
GGAGAGGAUACUAUACAACGUACUUCCUCA,pre-steady-state target cleavage rate,[2],0.00375 ± 0.0013
GGAGAGGAUACUAGUACAACCUACUACCUCA,pre-steady-state target cleavage rate,[2],0.0114 ± 0.0064
GGAGACCAAACUAUACAACCUACUUCCUCA,pre-steady-state target cleavage rate,[2],0.00317 ± 0.0029
GGAGACCUAUGAUAUCAACCUACUUCCACA,pre-steady-state target cleavage rate,[2],< 0.0001
GGAGACGAUACUAUACAUCCUAGUACCUCA,pre-steady-state target cleavage rate,[2],0.0031 ± 0.001
GGAGUGGAUAGUAUACAAGCUACUACCUCA,pre-steady-state target cleavage rate,[2],0.00224 ± 0.0021
GGAGACCUAUGAUAAGAACCUACUACCACA,pre-steady-state target cleavage rate,[2],< 0.0001
GGAGUGGAUACUAUACAACCUAGUACGUCA,pre-steady-state target cleavage rate,[2],0.00381 ± 0.0014
GGAGAGGAGUACUAUACAACCUACUACCUCA,pre-steady-state target cleavage rate,[2],0.00348 ± 0.003
GGAGAGAUACUAUACAACCUACUACCUCA,pre-steady-state target cleavage rate,[2],0.121 ± 0.054
GGAGUGGAUACUAUAGAACGUACUACCUCA,pre-steady-state target cleavage rate,[2],0.00156 ± 0.0015
GGAGUGGAUACUAUACAAGGUACUACCUCA,pre-steady-state target cleavage rate,[2],0.00342 ± 0.0019
GGAGACGAUACUAUACAGACCUACUACCUCA,pre-steady-state target cleavage rate,[2],0.0101 ± 0.0034
GGAGUGGAUACUAUACAACCUACUAGCUGA,pre-steady-state target cleavage rate,[2],0.00461 ± 0.0027
GGAGAGGAUACUAUGACAACCUACUACCUCA,pre-steady-state target cleavage rate,[2],0.102 ± 0.041
GGAGAGGAUACUAUACAACCUACUUCGUCA,pre-steady-state target cleavage rate,[2],0.00697 ± 0.0031
GGAGACCAAACUAUACAACCUACUACGUCA,pre-steady-state target cleavage rate,[2],0.00503 ± 0.0027
GGAGUGGAUACUAUACAACCAACUUCCUCA,pre-steady-state target cleavage rate,[2],0.00287 ± 0.0019
GGAGAGGAUACUAUACAACCAACUAGCUCA,pre-steady-state target cleavage rate,[2],0.00313 ± 0.0016
GGAGACCAUACUAUACGAACCUACUACCUCA,pre-steady-state target cleavage rate,[2],0.0108 ± 0.0042
GGAGACCUAACUAUACAACCAACUACCUCA,pre-steady-state target cleavage rate,[2],0.00331 ± 0.0023
GGAGACCUAUGAUAUGUUCCUACAACGUCA,pre-steady-state target cleavage rate,[2],< 0.0001
UCCUGCUACAGCUUGCAUAUGUAUUUAGUUA,pre-steady-state target cleavage rate,[3],0.0123 ± 0.0069
same,pre-steady-state target cleavage rate,[4],< 0.0001
same,pre-steady-state target cleavage rate,[5],0.00294 ± 0.0023
